# Reference: PubChem BioAssay
# A number with no mark means an inactive call. Activity calls are given as the source filed them.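 Rule for the calls, unless noted: active = compound raises GLP1 secretion from the human gut endocrine cells, with no numeric limit stated; inactive = the rest.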
# Assay: glucagon-like peptide 1 release enhancers, primary assay, NCI-H716 cell line, NPC library (AID 1117341); note: reference of the scale not given here
# Conditions: NCI-H716 cells, at 10 µM, hits give high values
row,Compound,GLP1 secretion stimulation [%]
1,CC(C)(C)c1cc(O)ccc1O,-1
2,CCN(CC)C(=O)N[C@@H]1C=C2c3cccc4[nH]cc(c34)C[C@@H]2N(C)C1,-1
3,COc1cccc(C(=O)CCN[C@@H](C)[C@H](O)c2ccccc2)c1,0.7
4,CC1(C)S[C@@H]2[C@H](N)C(=O)N2[C@@H]1C(=O)O,0
5,CCCN(CCC)C(=O)Cc1c(-c2ccc(Cl)cc2)nc2ccc(Cl)cn12,-2.3
6,Nc1ccccc1C(=O)O,1.1
7,COc1cc(CC#N)cc(OC)c1OC,4.1
8,C[C@H]1CNCCc2ccc(Cl)cc21,6.1
9,Nc1ccc(N)cc1,4.2
10,CC(C)(C)NC[C@H](O)c1ccc(O)cc1Cl,5.5
11,Clc1ccccc1N1CCNCC1,3.6
12,CCN(CC)N(O)N=O,-1.7
13,CCN(CC)Cc1nccn1-c1ccc([N+](=O)[O-])cc1C(=O)c1ccccc1Cl,-0.3
14,O=c1[nH]c2cc(Cl)ccc2n1C1CCNCC1,10.2
15,Oc1ccccc1-c1ccccc1,-1.2
16,O=C(N[C@H]1N=C(c2ccccc2F)c2cccc3c2N(CC3)C1=O)c1cc2ccccc2[nH]1,1.8
17,COP(=S)(OC)SCN1C(=O)c2ccccc2C1=O,0
18,CC(C)NC(C)C,-0.1
19,CNC(C)[C@@H](O)c1ccc(O)cc1 (stereo not given in full),-5
20,CCCOC(=O)c1cncn1C(C)c1ccccc1 (stereo not given),1.9

row,Compound,GLP1 secretion stimulation [%]
1,C1CN(P2(N3CC3)=NP(N3CC3)(N3CC3)=NP(N3CC3)(N3CC3)=N2)CCO1 (stereo not given),-5.1
2,N[C@@H](Cc1ccc(Oc2cc(I)c(O)c(I)c2)c(I)c1)C(=O)O,-3.9
3,CC[N+]1(CC)CCC(OC(=O)C(O)(c2ccccc2)c2ccccc2)C1 (stereo not given),2.4
4,COc1ccc2c(C(=O)c3ccc(Cl)cc3)c(C)n(CC(=O)O)c2c1,-0.1
5,S=C(SSC(=S)N1CCCCC1)N1CCCCC1,-2.3
6,C[N+](C)(C)CCOC(=O)C(O)(c1ccccc1)c1ccccc1,-2.6
7,CNC(=O)NC(O)C(Cl)(Cl)Cl (stereo not given),3.1
8,C[C@]12C[C@@H]3S[C@H]3C[C@@H]1CC[C@H]1[C@H]3CC[C@@H](O)[C@@]3(C)CC[C@@H]12,-4.2
9,O=C(O)c1ccc(=O)[nH]c1,-0.3
10,C#CCOC(C(=O)OCCN(C)C)(c1ccccc1)c1ccccc1,5.3
11,CC(=O)C1CCOC1=O (stereo not given),2.7
12,C[C@]12C=CC(=O)C=C1CC[C@@H]1[C@@H]2CC[C@@]2(C)[C@H]1CC[C@]2(C)O,4
13,CN1CCc2cc(Cl)c(O)cc2[C@H]2c3ccccc3CC[C@@H]21,5.5
14,C[C@]12CC[C@H]3[C@@H](CCC4=CC(=O)CC[C@@]43C)[C@@H]1CC[C@@H]2C(=O)O,-3.2
15,O=C1OC(c2ccc(O)c(S(=O)(=O)O)c2)(c2ccc(O)c(S(=O)(=O)O)c2)c2c(Br)c(Br)c(Br)c(Br)c21,6.8
16,CN1CCC(O)(c2ccc(F)cc2)C(C(=O)c2ccc(F)cc2)C1 (stereo not given),4.8
17,CC(=O)O[C@H]1C[C@H](O[C@H]2[C@@H](O)C[C@H](O[C@@H]3[C@@H](O)C[C@H](O[C@H]4CC[C@@]5(C)[C@H](CC[C@@H]6[C@H]5C[C@@H](O)[C@]5(C)[C@@H](C7=CC(=O)OC7)CC[C@]65O)C4)O[C@@H]3C)O[C@@H]2C)O[C@H](C)[C@H]1O[C@@H]1O[C@H](CO)[C@@H](O)[C@H](O)[C@@H]1O,-0.9
18,CCc1ccc(C2CCNCC2)cc1,-5.6
19,C=CCOC(Cn1ccnc1)c1ccc(Cl)cc1Cl (stereo not given),0.8
20,C1CCC(NC2CCCCC2)CC1,0.1

# Assay: HCT116 colon cancer cell growth inhibition, primary screen, CellTiter-Glo luminescence, NPC library (AID 1117342;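 active = compounds that lower survival of HCT116 colon cancer cells in the luminescence readout, no numeric limit stated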)
# Conditions: at 20 µM (top of the series)
row,Compound,inhibition of viability
1,CC(C)(C)c1cc(O)ccc1O,-45.9%
2,CCN(CC)C(=O)N[C@@H]1C=C2c3cccc4[nH]cc(c34)C[C@@H]2N(C)C1,12.2%
3,COc1cccc(C(=O)CCN[C@@H](C)[C@H](O)c2ccccc2)c1,2.3%
4,CC1(C)S[C@@H]2[C@H](N)C(=O)N2[C@@H]1C(=O)O,2.1%
5,CCCN(CCC)C(=O)Cc1c(-c2ccc(Cl)cc2)nc2ccc(Cl)cn12,49.5%
6,Nc1ccccc1C(=O)O,6.4%
7,COc1cc(CC#N)cc(OC)c1OC,22.6%
8,C[C@H]1CNCCc2ccc(Cl)cc21,1.7%
9,Nc1ccc(N)cc1,51% (active)
10,CC(C)(C)NC[C@H](O)c1ccc(O)cc1Cl,35.7%
11,Clc1ccccc1N1CCNCC1,48.4%
12,CCN(CC)N(O)N=O,-0.1%
13,CCN(CC)Cc1nccn1-c1ccc([N+](=O)[O-])cc1C(=O)c1ccccc1Cl,28.5%
14,O=c1[nH]c2cc(Cl)ccc2n1C1CCNCC1,29.9%
15,Oc1ccccc1-c1ccccc1,-18.2%
16,O=C(N[C@H]1N=C(c2ccccc2F)c2cccc3c2N(CC3)C1=O)c1cc2ccccc2[nH]1,54.9% (active)
17,COP(=S)(OC)SCN1C(=O)c2ccccc2C1=O,-8.5%
18,CC(C)NC(C)C,1.1%
19,CNC(C)[C@@H](O)c1ccc(O)cc1 (stereo not given in full),3.4%
20,CCCOC(=O)c1cncn1C(C)c1ccccc1 (stereo not given),11%

row,Compound,inhibition of viability
1,C1CN(P2(N3CC3)=NP(N3CC3)(N3CC3)=NP(N3CC3)(N3CC3)=N2)CCO1 (stereo not given),30.4%
2,N[C@@H](Cc1ccc(Oc2cc(I)c(O)c(I)c2)c(I)c1)C(=O)O,39.6%
3,CC[N+]1(CC)CCC(OC(=O)C(O)(c2ccccc2)c2ccccc2)C1 (stereo not given),4.2%
4,COc1ccc2c(C(=O)c3ccc(Cl)cc3)c(C)n(CC(=O)O)c2c1,8%
5,S=C(SSC(=S)N1CCCCC1)N1CCCCC1,-14.8%
6,C[N+](C)(C)CCOC(=O)C(O)(c1ccccc1)c1ccccc1,96.5% (active)
7,CNC(=O)NC(O)C(Cl)(Cl)Cl (stereo not given),-4.4%
8,C[C@]12C[C@@H]3S[C@H]3C[C@@H]1CC[C@H]1[C@H]3CC[C@@H](O)[C@@]3(C)CC[C@@H]12,18.8%
9,O=C(O)c1ccc(=O)[nH]c1,7.7%
10,C#CCOC(C(=O)OCCN(C)C)(c1ccccc1)c1ccccc1,-6.2%
11,CC(=O)C1CCOC1=O (stereo not given),16.7%
12,C[C@]12C=CC(=O)C=C1CC[C@@H]1[C@@H]2CC[C@@]2(C)[C@H]1CC[C@]2(C)O,29.9%
13,CN1CCc2cc(Cl)c(O)cc2[C@H]2c3ccccc3CC[C@@H]21,28.5%
14,C[C@]12CC[C@H]3[C@@H](CCC4=CC(=O)CC[C@@]43C)[C@@H]1CC[C@@H]2C(=O)O,5.9%
15,O=C1OC(c2ccc(O)c(S(=O)(=O)O)c2)(c2ccc(O)c(S(=O)(=O)O)c2)c2c(Br)c(Br)c(Br)c(Br)c21,-59%
16,CN1CCC(O)(c2ccc(F)cc2)C(C(=O)c2ccc(F)cc2)C1 (stereo not given),4.35%
17,CC(=O)O[C@H]1C[C@H](O[C@H]2[C@@H](O)C[C@H](O[C@@H]3[C@@H](O)C[C@H](O[C@H]4CC[C@@]5(C)[C@H](CC[C@@H]6[C@H]5C[C@@H](O)[C@]5(C)[C@@H](C7=CC(=O)OC7)CC[C@]65O)C4)O[C@@H]3C)O[C@@H]2C)O[C@H](C)[C@H]1O[C@@H]1O[C@H](CO)[C@@H](O)[C@H](O)[C@@H]1O,46.8% (active)
18,CCc1ccc(C2CCNCC2)cc1,24.1%
19,C=CCOC(Cn1ccnc1)c1ccc(Cl)cc1Cl (stereo not given),58.1% (active)
20,C1CCC(NC2CCCCC2)CC1,7.9%
